Some test systems named below: SK-MEL-2 melanoma; SN12C renal; UO-31 renal; TK-10 renal; ACHN renal; CAKI-1 renal; A498 renal; CCRF-CEM leukemia; MOLT-4 leukemia.
Common to all, as to assay: NCI-60 one-dose screen, 48 h (100 = growth as untreated, 0 = no growth, -100 = all killed)
Common to all, as to conditions: 10 µM unless noted

About 83,000 compounds went through this panel and 20% of them were active in at least one assay; those are over-represented in the sample as a whole.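 For each line, cells grew in 96-well plates with the test compound present at a single concentration for 48 hours.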 Unmarked numbers belong to inactive results. Calls of active or inactive are those of the source. How the source made its calls: active means growth percent below 10; inactive means the rest.

For `CCOC(=O)Nc1ccc2nc(N3CCCCCC3)sc2c1`, the growth with SK-MEL-2 melanoma is 36.8%; in the assay on SN12C renal, 44.2%; with UO-31 renal it was 39.2%; in the assay with TK-10 renal, 51.1%; in the assay with ACHN renal, 61.9%; in the assay on CAKI-1 renal, 27.2%. Also, the figures for the growth with A498 renal and with CCRF-CEM leukemia were 54.7% and 16.7%, respectively.

Turning to `COc1cc(C2CC(c3ccc(Cl)cc3)=NN2C=O)ccc1Oc1ccnc2cc(Cl)ccc12` (centres undefined), the growth was 86.7% in the assay on SK-MEL-2 melanoma; 77.3% in the assay on SN12C renal; 80.8% in the assay on UO-31 renal; 83% with TK-10 renal; 41% in the assay on ACHN renal; 58.5% in the assay with CAKI-1 renal. For the same molecule, the growth in the assay with A498 renal was 62.6%; in the assay on CCRF-CEM leukemia, 68.8%; in the assay on MOLT-4 leukemia, 62%.

On to `CCCCCN(CCCCC)C(=O)C(CCC(=O)O)NC(=O)c1ccc(Cl)c(Cl)c1` (centres undefined), for which the growth in the assay with SK-MEL-2 melanoma is 105%; with SN12C renal, 100%; in the assay on UO-31 renal it was 80.4%; in the assay on TK-10 renal it was 124%; with ACHN renal, 100%; in the assay with CAKI-1 renal it was 91.3%. Also, the growth in the assay on A498 renal was 83.8%; in the assay with CCRF-CEM leukemia it was 114%; in the assay on MOLT-4 leukemia, 102%.

Turning to `CS(=O)(=O)c1ccc(C(=O)N2N=C(c3ccccc3)CC2c2ccc3c(c2)OCO3)cc1` (centres undefined), the growth was 89.8% with SK-MEL-2 melanoma; 94.4% with SN12C renal; 66.5% in the assay with UO-31 renal; 107% with TK-10 renal; 107% with ACHN renal; 92.5% in the assay with CAKI-1 renal. Further, the growth in the assay on A498 renal was 86.2%; in the assay with CCRF-CEM leukemia, 105%; in the assay on MOLT-4 leukemia, 52.4%.

`C[N+](C)(C)CC(=O)N/N=C\c1ccco1`: the growth was 111% in the assay with SK-MEL-2 melanoma; 106% in the assay on SN12C renal; 82.8% with UO-31 renal; 95.2% in the assay with TK-10 renal; 107% in the assay with ACHN renal; 98% in the assay with CAKI-1 renal. Moreover, the growth was 98.7% in the assay on A498 renal, 100% in the assay on CCRF-CEM leukemia and 102% in the assay on MOLT-4 leukemia.

With `CN1C(=O)C(C2=NNC(c3ccccc3C(=O)O)C2)C(=O)N(C)C1=O` (centres undefined), the growth with SK-MEL-2 melanoma was 98.9%; in the assay with SN12C renal, 97.2%; in the assay with UO-31 renal, 86.5%; in the assay on TK-10 renal, 96.9%; in the assay with ACHN renal it was 106%; in the assay on CAKI-1 renal, 86.6%. Also, the growth in the assay with A498 renal is 90.8%; in the assay on CCRF-CEM leukemia it was 96%; in the assay with MOLT-4 leukemia, 93.8%.

Take `COc1cc2ncnc(Nc3ccc(S(=O)(=O)Nc4nccs4)cc3)c2cc1OCCCN1CCOCC1`: the growth with SK-MEL-2 melanoma is 99.2%; in the assay with SN12C renal it was 98%; in the assay on UO-31 renal, 83.6%; in the assay with TK-10 renal it was 103%; in the assay with ACHN renal it was 103%; in the assay on CAKI-1 renal it was 91.7%. For the same molecule, the results for the growth with A498 renal, in the assay with CCRF-CEM leukemia and in the assay on MOLT-4 leukemia were 115%, 105% and 105%, respectively.

Turning to `COc1ccc(-c2cc(C(=O)Nc3ccc(C)cc3)nc3[nH]c(=O)sc23)cc1`, the growth in the assay on SK-MEL-2 melanoma was 29.2%; in the assay with SN12C renal it was 58.2%; with UO-31 renal, 58.3%; in the assay on TK-10 renal, 61.1%; in the assay on ACHN renal, 90.2%; with CAKI-1 renal it was 60.6%. The growth with A498 renal was 9.83% (active); with CCRF-CEM leukemia, 71.1%; in the assay on MOLT-4 leukemia, 81.5%.

Regarding `COc1ccc(/C(C)=N/NC(=O)CSc2nc3ccccc3c(=O)n2CCc2ccc(S(N)(=O)=O)cc2)cc1`, the growth in the assay with SK-MEL-2 melanoma is 6.04% (active); with SN12C renal, 27.7%; in the assay on UO-31 renal, 32.4%; in the assay on TK-10 renal, -39.8% (active); with ACHN renal it was 34.7%; with CAKI-1 renal, 28.9%. Also, the results for the growth with A498 renal, in the assay with CCRF-CEM leukemia and with MOLT-4 leukemia were 5.05% (active), 33.9% and 43%, respectively.

Take `CN1C2CCC1/C(=C\c1ccc(F)cc1)C(=O)/C2=C/c1ccc(F)cc1`: the growth was 50% with SK-MEL-2 melanoma; 37.8% in the assay on SN12C renal; 49.7% in the assay on UO-31 renal; 73.1% in the assay with TK-10 renal; 55.5% with ACHN renal; 54.8% with CAKI-1 renal. Moreover, the growth with A498 renal is 73.3%; in the assay with CCRF-CEM leukemia, 16.5%; in the assay on MOLT-4 leukemia it was 9.91% (active).

As to `Cc1cccc(N=NC(=S)NNc2cccc(C)c2)c1`, the growth was 111% in the assay on SK-MEL-2 melanoma; 102% with SN12C renal; 81.6% in the assay on UO-31 renal; 136% in the assay on TK-10 renal; 92.1% in the assay on ACHN renal; 94.5% with CAKI-1 renal. Also, the growth was 87.3% in the assay on A498 renal, 86.6% in the assay with CCRF-CEM leukemia and 98.4% in the assay with MOLT-4 leukemia.

In the case of `CC1(C)OC2OC3C(CN)OC(c4ccccc4)OC3C2O1` (centres undefined), the growth was 103% with SK-MEL-2 melanoma; 103% in the assay on SN12C renal; 103% in the assay with UO-31 renal; 104% in the assay with TK-10 renal; 103% in the assay on ACHN renal; 92.5% with CAKI-1 renal. Also, the growth with A498 renal was 96.8%; in the assay on CCRF-CEM leukemia it was 104%; in the assay on MOLT-4 leukemia it was 5.53% (active).

Take `Clc1ccc(-c2cnc3nonc3n2)s1`: the growth in the assay with SK-MEL-2 melanoma is 93.6%; in the assay on SN12C renal it was 92.6%; with UO-31 renal, 64%; with TK-10 renal it was 103%; in the assay with ACHN renal, 81.9%; in the assay on CAKI-1 renal, 94.1%. For the same molecule, the results for the growth with A498 renal, in the assay with CCRF-CEM leukemia and in the assay on MOLT-4 leukemia were 93.9%, 11.3% and 47.2%, respectively.

Take `COc1ccc2[nH]cc(C3(c4c[nH]c5ccc(OC)cc45)C(=O)Nc4ccc(Cl)cc43)c2c1`: the growth was 90.7% with SK-MEL-2 melanoma; 91.8% in the assay on SN12C renal; 46.3% in the assay on UO-31 renal; 107% in the assay on TK-10 renal; 76% in the assay with ACHN renal; 62.2% with CAKI-1 renal. In addition, the growth was 73.8% in the assay on A498 renal, 15.8% with CCRF-CEM leukemia and 5.75% (active) with MOLT-4 leukemia.

On to `COc1ccc(/C(C)=N/NC(=O)c2ccc(S(C)(=O)=O)cc2)cc1OC`, for which the growth in the assay with SK-MEL-2 melanoma was 101%; in the assay on SN12C renal, 100%; in the assay with UO-31 renal, 91.9%; in the assay on TK-10 renal, 102%; in the assay with ACHN renal, 108%; in the assay on CAKI-1 renal, 91.6%. In addition, the values for the growth in the assay on A498 renal, in the assay with CCRF-CEM leukemia and in the assay with MOLT-4 leukemia were 94.1%, 115% and 71.1%, respectively.

Values taken from PubChem BioAssay (NCI).
